# Experimental data published in PubChem BioAssay (Tox21).
# Where “and” joins values, the source holds several entries; their conditions need not be identical. Equal values may be shown once. Inconclusive results are not listed. A call without a number means that no potency is given here. Calls of active or inactive are those of the source. The call rests on the fitted dose curve; in most records, active means well fitted curve in the direction sought with a large enough effect in the repeat runs; inconclusive means weak or mixed curves; inactive means no such curve, though single readings can be large; an effect the other way counts as inactive or inconclusive.
# What was measured:
# [1] = qHTS assay to identify small molecule antagonists of the retinoic acid receptor (RAR) signaling pathway (AID 1159552; further: nearly all actives have a fitted effect of over 50% in size; further: potency means the concentration at half of the fitted maximal effect)
# Procedure, shortened: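 RARE-luc C3RL4 cells; cpds + 1 uM (final) retinol, 6 hr, 37 C/5% CO2; luciferase reagent, 30 min RT, luminescence readout. Inhibitors of retinol-driven signal scored.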
# [2] = qHTS assay to identify small molecule agonists of the retinoic acid receptor (RAR) signaling pathway (AID 1159553); further: potency means the concentration at half of the fitted maximal effect
# Procedure, shortened: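 Luminescence was measured 30 min after luciferase reagent addition at room temperature. Before that, C3RL4 reporter cells (1,000 per well, plated overnight) were treated with compound for 6 hr at 37 C and 5% CO2.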
# [3] = qHTS assay to identify small molecule antagonists of the retinoid acid receptor (RAR) signaling pathway - cell viability counter screen (AID 1159551); further: nearly all actives have a fitted effect of over 35% in size
# Procedure, shortened: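 Cytotoxicity counter screen: ATP content quantified by CellTiter-Glo luminescence in C3RL4 cells treated 6 hr at 37 C with compound and retinol (1 uM final). Cells plated at 1,000/well and cultured overnight before dosing.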
# [4] = qHTS assay to identify small molecule antagonists of the estrogen related receptor (ERR) signaling pathway - cell viability counter screen (AID 1224818);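 further: series mostly up to about 46 µM; viability measured after 17.5 h of compound exposure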
# Procedure, shortened: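 Cytotoxicity counter screen: fluorescence from CellTiter-Fluor, added after 17.5 h compound exposure at 37 C and read 30 min later. ERR cell line seeded at 2,000 cells/well, preincubated 6 h before dosing.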
# [5] = qHTS assay to identify small molecule antagonists of the estrogen related receptor signaling pathway with the pleiotropic PPARgamma coactivator (PGC) cell viability counter screen (AID 1224822; further: series mostly up to about 46 µM)
# Procedure, shortened: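 Viability counter-screen read by fluorescence intensity after 30 min with CellTiter-Fluor at 37 C; PGC/ERR reporter cells were exposed to compounds for 17.5 h at 37 C following a 6 h preincubation.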
Structure (SMILES),Potency [1],Potency [2],Potency [3],Potency [4],Potency [5]
Cc1ccc(S(=O)(=O)Oc2ccc(N=Nc3ccc(-c4ccc(N=Nc5c(O)ccc6cc(S(=O)(=O)O)cc(S(=O)(=O)O)c56)c(C)c4)cc3C)cc2)cc1,inactive,inactive,,,
Nc1cc(S(=O)(=O)O)cc2cc(S(=O)(=O)O)cc(O)c12,,inactive,inactive,,
c1cc(C(c2ccc(OCC3CO3)cc2)C(c2ccc(OCC3CO3)cc2)c2ccc(OCC3CO3)cc2)ccc1OCC1CO1 (configuration not stated),inactive,8.96 µM (active) and 27.3 µM (active),,,
CNCCC(Oc1ccc(C(F)(F)F)cc1)c1ccccc1 (configuration not stated),53.8 µM (active),,inactive,inactive,
CC(=O)OCCOCCOCCOC(C)=O,inactive,inactive,inactive,,
NC12CC3CC(CC(C3)C1)C2,inactive,inactive,inactive,inactive,inactive
CC(N)=O,inactive,inactive,,inactive,inactive
CCCCCCC(O)CCCCCCCCCCC(=O)O (configuration not stated),inactive,inactive,inactive,,
c1ccc2cc3c(ccc4ccccc43)cc2c1,inactive,2.74 µM (active) and 3.86 µM (active),inactive,,
